Data taken from PubChem BioAssay AID2108 (National Center for Advancing Translational Sciences (NCATS), 2009).
Records with an inconclusive call do not appear. Calls follow the shape of the dose curve; as a rule, active = well fitted curve in the direction sought with a large enough effect; inconclusive = small, poorly fitted or top-dose-only effect, or effect the other way, or another doubt; inactive = no such curve, though single readings can be large or run the other way.

target: Alpha-galactosidase A (Homo sapiens) (UniProt P06280); experiment: Confirmation of Inhibitors of Human alpha-Galactosidase Using Spleen Homogenate; settings: alpha-galactosidase enzyme activity; series mostly up to 56.2 µM; activity change: at the top concentration; also: 0% is about no effect
Sequence (P06280 32-429 limits assumed): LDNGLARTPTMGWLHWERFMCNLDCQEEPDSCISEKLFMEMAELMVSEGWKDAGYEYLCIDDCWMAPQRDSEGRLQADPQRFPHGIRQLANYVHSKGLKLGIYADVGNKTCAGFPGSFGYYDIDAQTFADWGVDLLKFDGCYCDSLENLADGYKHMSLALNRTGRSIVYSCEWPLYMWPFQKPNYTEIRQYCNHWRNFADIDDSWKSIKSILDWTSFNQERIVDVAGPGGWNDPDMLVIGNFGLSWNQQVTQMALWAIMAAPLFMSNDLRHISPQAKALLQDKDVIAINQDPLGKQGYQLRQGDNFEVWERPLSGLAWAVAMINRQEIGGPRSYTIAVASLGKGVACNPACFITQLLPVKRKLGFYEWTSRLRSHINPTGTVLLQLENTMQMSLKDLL
In short: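 Human spleen homogenate (1 ug) with 1 mM 4-methylumbelliferyl-alpha-D-galactopyranoside in citrate-phosphate pH 5.0, 0.01% Tween-20, 37C 40 min; compounds 0.5 nM–58 uM final. Stopped at pH 10, fluorescence Ex 365/Em 440; AC50 from Hill fits.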

Activity change, inactive:
COc1cc(CN2CCC(CO)(Cc3cccc(C(F)(F)F)c3)CC2)ccc1F -4.41%, CCOc1ccccc1CNc1ccc(O)cc1 -14.5%, O=S(=O)(c1cccnc1)N1CCOCC1 5.38%, C[C@@H](NC(=O)c1nc[nH]c1C(=O)N[C@@H](Cc1ccccc1)C(=O)OC(C)(C)C)c1ccccc1 1.74%, CC(=O)N1CCN(c2ccc(NCc3ccc(C)cc3)cc2)CC1 -3.79%, COC(=O)c1ccc(CSc2cc(C)c3cccc(C)c3n2)o1 -0.608% [at 23.6 µM], Cc1[nH]nc2c1C(c1ccc(OC(=O)c3ccco3)cc1)C(C#N)=C(N)O2 (stereo unspecified) -1.13%, Cc1ccc(S(=O)(=O)N2CCN(C(=O)C3COc4ccccc4O3)CC2)cc1C (stereo unspecified) 3.88%, O=C1NC[C@@H](Cc2cccc3ccccc23)N(CCc2cc(C(F)(F)F)cc(C(F)(F)F)c2)C1=O -5.01%, CCOC(=O)CCc1cccc2c1CCC2=O 10.5% [at 23.6 µM], Cc1ccc(S(=O)(=O)N2CCN(CC(=O)N/N=C\c3ccccn3)CC2)cc1 10.8%, O=C(O)C[C@@H]1C(=O)O[C@@H]2C(COC(=O)c3cc(O)c(O)c(O)c3)O[C@@H](OC(=O)c3cc(O)c(O)c(O)c3)[C@@H](OC(=O)c3cc(O)c(O)c4c3[C@H]1[C@H](O)C(=O)O4)[C@H]2OC(=O)c1cc(O)c(O)c(O)c1 (stereo partly specified) 2.68% [at 23.6 µM], COc1ccc(C2=NNC(c3cc(Cl)cc4c3OCOC4)C2)c(O)c1 (stereo unspecified) 0.302%, Cn1c(-c2ccco2)nc2cc3ccccc3cc21 14.9% [at 23.6 µM], CCC1c2ccc(C)n2CCN1C(=O)Nc1ccccc1C(=O)OC (stereo unspecified) -2.04%, O=S(=O)(c1ccccc1)N1CCN(Cc2ccccc2)CC1 -2.74%, COc1ccc(C2C(C(=O)c3ccco3)=C(O)C(=O)N2CC2CCCO2)c(OC)c1 (stereo unspecified) -1.95%, O=C(CNc1ccc(Cl)cc1)c1ccc(Br)cc1 1.37%, COc1ccccc1NCC(=O)c1ccc(C)c(C)c1 -6.57%, COc1ccccc1CCNC(=O)C1CCC(=O)N(C2CC2)C1 (stereo unspecified) 1.87%, COC(=O)c1cccc(S(=O)(=O)N2CCOCC2)c1 10.6%, N#Cc1ccc(S(=O)(=O)N2CCOCC2)cc1 7.99%, CCc1sc(-c2cc3cc(Cl)ccc3oc2=O)nc1-c1ccccc1 26%, O=S(=O)(c1ccc(Br)cc1)N1CCOCC1 9.71%, Cc1ccc(C2NC(=O)c3c(sc4c3CCN(C)C4)N2)s1 (stereo unspecified) 8.42%, Cn1c(=O)c2sccc2n2c(CCCC(=O)Nc3ccc(F)c(F)c3)nnc12 -2.29%, O=C(O)Cn1nnnc1SCC(=O)Nc1ccc(OC(F)(F)F)cc1 -0.696% [at 23.6 µM], Nc1ccc(Cc2ccc(N)c(O)c2)cc1O -5.93%, COc1ccc(-c2nnc(NC(=O)CSc3ccc(Cl)cc3)s2)cc1 6.4%, O=C(O)c1cc2c(ccc3ccccc32)o1 -0.971% [at 23.6 µM], Nc1nc(C2CC2)c(Sc2sc(N)nc2C2CC2)s1 -1.12%, CC(=O)N1CCN(c2ccc(NCc3ccc4c(c3)OCO4)cc2)CC1 -12.3%, CC(C)(C)c1ccc(OCC(=O)NC(Cc2c[nH]c3ccccc23)C(=O)O)cc1 (stereo unspecified) -12.9%, Cc1ccc(N=Nc2c(N)nn(-c3ccccc3)c2N)cc1 9.02%, CCOc1ccc2c(c1)c(=O)c(S(=O)(=O)c1ccc(C)cc1)cn2Cc1ccccc1Cl -3.76%, CC(C)C[C@H](NC(=O)c1nc[nH]c1C(=O)N[C@@H](CC(C)C)C(=O)OC(C)(C)C)C(=O)OCc1ccccc1 -9.26%
